Screening results: PubChem, National Center for Advancing Translational Sciences (NCATS)
Most compounds without a hit are left out; they make up all but 3.1% or so of the library.
PLK1 PBD block: blocks phosphopeptide binding to human PLK1 polo-box domain. P53350. Plk1 PBD binding of FITC phosphopeptide, fluorescence polarization. Potency, µM, actives largely listed as inhibitors. actives 2.8% (n = 360,000); note: series mostly up to about 57 µM; nearly all actives have a fitted effect of over 65% in size
VDR inh: blocks the human vitamin D receptor; P11473; VDR-SRC2-3 peptide fluorescence polarization, 2 h; Potency, µM, hits mostly inhibitors; actives 0.93% (n = 400,000); AID 504847
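Measured by FP: displacement of SRC2-3 coactivator peptide from VDR by library compounds, following a two-hour ambient incubation.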
Pin1 inh: human Pin1 inhibition; Q13526; Pin1 FP peptide displacement, HiFluor488, 10 min; Potency, µM (doses to about 115 µM), actives largely listed as inhibitors; actives 0.009% (n = 390,000); AID 504891; active = well fitted inhibition curve with a large enough effect in the polarisation, with a control signal flat, not every such curve was filed as active; inconclusive = small, poorly fitted or top-dose-only effect, or effect the other way, or a change in a side signal; inactive = no such curve, though single readings can be large or run the other way; the % refers to the polarisation
Target sequence (Q13526 whole entry, looked up): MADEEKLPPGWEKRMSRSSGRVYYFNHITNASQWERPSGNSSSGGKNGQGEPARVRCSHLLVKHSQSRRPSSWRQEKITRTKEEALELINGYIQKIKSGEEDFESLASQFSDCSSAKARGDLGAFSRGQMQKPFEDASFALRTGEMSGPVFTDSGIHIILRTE
Tb PFK block: T. brucei PFK enzyme inhibition. Potency, µM (doses to about 57.5 µM), usual class: inhibitors. actives 0.17% (n = 330,000). T. brucei PFK, ADP-Glo luminescence; note: nearly all actives have a fitted effect of over 60% in size
Target sequence (O15648 whole entry, looked up): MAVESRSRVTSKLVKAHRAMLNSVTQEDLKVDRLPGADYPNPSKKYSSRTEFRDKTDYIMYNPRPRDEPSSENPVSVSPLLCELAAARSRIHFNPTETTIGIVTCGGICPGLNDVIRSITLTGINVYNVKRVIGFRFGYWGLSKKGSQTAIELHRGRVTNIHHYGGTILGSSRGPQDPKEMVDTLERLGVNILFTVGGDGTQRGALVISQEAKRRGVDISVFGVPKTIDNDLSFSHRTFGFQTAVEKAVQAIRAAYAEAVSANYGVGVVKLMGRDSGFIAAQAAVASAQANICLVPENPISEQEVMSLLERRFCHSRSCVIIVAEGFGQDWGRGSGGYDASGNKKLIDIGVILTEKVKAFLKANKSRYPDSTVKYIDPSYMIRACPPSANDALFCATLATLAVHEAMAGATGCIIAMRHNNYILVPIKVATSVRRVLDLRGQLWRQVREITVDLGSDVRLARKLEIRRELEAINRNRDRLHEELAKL
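In TEA buffer at pH 8.0 with 5 mM MgCl2, enzyme (1.25 nM) converted F6P (0.5 mM) and ATP (0.1 mM) for 45 min at room temperature. ADP product was read by luciferase luminescence.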
ASM inhibitor: blocks human secretory acid sphingomyelinase. P17405. placental ASM, HMU-PC fluorogenic substrate, 60 min. Potency, µM (series often up to 57.5 µM), usual class: inhibitors. actives 0.006% (n = 340,000). AID 504937
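Human placenta-derived ASM preincubated with compound 10 min at room temperature, then reacted with 9 uM (final) fluorogenic HMU-PC substrate for 60 min at 37 C. Stop solution raises pH to 10; fluorescence read at Ex 386/Em 447 nm.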
TDP1 block: inhibitors of human tyrosyl-DNA phosphodiesterase TDP1. recombinant TDP1, AlphaScreen DNA substrate cleavage. Potency, µM (highest dose often 130 µM), hits mostly inhibitors. actives 0.28% (n = 350,000); note: nearly all actives have a fitted effect of over 40% in size
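Tdp1 1 nM final; 15 min RT w/ cpd; substrate 15 nM, 5 min; beads 10 ug/ml, 10 min; AlphaScreen read. Neg ctrl: no enzyme.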
Hits are given with their value; [ ] = remark or other dose. Unless noted, calls come from the whole dose curve; as a rule, active = well fitted curve in the direction sought with a large enough effect; inconclusive = small, poorly fitted or top-dose-only effect, or another doubt; inactive = no such curve, though single readings can be large; an effect the other way counts as inactive or inconclusive.

How did O=Cc1c(Sc2ccccc2)nc2ccccn2c1=O do in these assays?
PLK1 PBD block: 3.4µM; VDR inh: inactive; Pin1 inh: inactive; Tb PFK block: inactive; ASM inhibitor: inactive; TDP1 block: inactive

What do the screens show for `N#Cc1cccc(S(=O)(=O)N2CCN(S(=O)(=O)c3ccc4c(c3)OCCO4)CC2)c1`?
VDR inh: inactive; Pin1 inh: inactive; TDP1 block: inactive

How did CCC(=C(CC)c1ccc(O)cc1)c1ccc(O)cc1 do in these assays?
VDR inh: inactive; TDP1 block: inactive[21 µM]

Results for O=C(Nc1ccc2nccnc2c1)Nc1ccccc1Cl ?
PLK1 PBD block: 23.8µM; VDR inh: inconclusive; Pin1 inh: inactive; Tb PFK block: inactive; ASM inhibitor: inactive

How did CCOC(=O)CNC(=O)C1c2cc(OC)c(OC)cc2C(=O)N(C)C1c1ccccc1F (stereo unspecified) do in these assays?
PLK1 PBD block: inactive; VDR inh: inactive; Pin1 inh: inactive; Tb PFK block: inactive; ASM inhibitor: inactive; TDP1 block: inactive

Results for Cc1cc(C)c(NC(=O)Cn2c(=O)n(Cc3ccco3)c(=O)c3ccc(C(=O)NC4CCCC4)cc32)c(C)c1 ?
VDR inh: inactive; Pin1 inh: inactive; TDP1 block: inactive

Results for COc1cccc(N2C(=O)CSC23C(=O)N(CC(=O)Nc2cc(C)ccc2C)c2ccccc23)c1 (stereo unspecified) ?
VDR inh: inactive; Pin1 inh: inactive; TDP1 block: inactive

How did COc1ccc(C(=O)c2cn(Cc3cccc(C)c3)c3cc4c(cc3c2=O)OCCO4)cc1OC do in these assays?
VDR inh: inactive; Pin1 inh: inactive; TDP1 block: inactive

What do the screens show for `CC1=NN(c2ccccc2)C(=O)/C1=C\c1ccc(Oc2ccc([N+](=O)[O-])cc2[N+](=O)[O-])cc1`?
PLK1 PBD block: 1.9µM; VDR inh: inconclusive; Pin1 inh: inactive; Tb PFK block: inactive; ASM inhibitor: inactive; TDP1 block: inactive

What do the screens show for `Clc1ccc(-n2c(Cc3ccccc3)nnc2SCc2nc(-c3cccs3)no2)cc1`?
VDR inh: inactive; Pin1 inh: inactive; TDP1 block: inactive

What do the screens show for `COc1ccc(CC(=O)NNc2ncnc3c2cnn3Cc2ccccc2)cc1OC`?
PLK1 PBD block: 27µM; VDR inh: inactive; Pin1 inh: inactive; Tb PFK block: inactive; ASM inhibitor: inactive; TDP1 block: inactive

What do the screens show for `N#C/C(=C\c1ccc(OCc2ccc(F)cc2)cc1)C(=O)Nc1cccc(C(=O)O)c1`?
PLK1 PBD block: inconclusive; VDR inh: inconclusive; Pin1 inh: inconclusive; Tb PFK block: inactive; ASM inhibitor: inactive; TDP1 block: 45µM

What do the screens show for `C=CCSc1nccc(=O)[nH]1`?
PLK1 PBD block: 13µM; VDR inh: inconclusive; Pin1 inh: inactive; Tb PFK block: inactive; ASM inhibitor: inactive; TDP1 block: inactive

What do the screens show for `CCC(=O)N1c2ccc(S(=O)(=O)CCC(=O)NCc3cccc(OC)c3)cc2CC1C` (stereo unspecified)?
VDR inh: inactive; Pin1 inh: inactive; TDP1 block: inactive

What do the screens show for `CCc1ccc(-c2nc(CS(=O)CC(=O)NC3CC3)c(C)o2)cc1` (stereo unspecified)?
PLK1 PBD block: inactive; VDR inh: inactive; Pin1 inh: inactive; Tb PFK block: inactive; ASM inhibitor: inactive; TDP1 block: inactive

What do the screens show for `CCOC(=O)[C@]12Cc3c(cc(OC)c(OC)c3OC)[C@H]1N(CCC(=O)OC)C(=O)c1cc(OC)ccc12`?
PLK1 PBD block: 12µM

What do the screens show for `O=C(NCc1ccccc1Br)c1cnc2sc(N3CCCCCC3)nn2c1=O`?
VDR inh: inactive; Pin1 inh: inactive; TDP1 block: inactive

What do the screens show for `O=C(NCc1ccccc1)C(=O)Nc1nc(C23CC4CC(CC(C4)C2)C3)cs1`?
PLK1 PBD block: inactive; VDR inh: inactive; Pin1 inh: inactive; Tb PFK block: inactive; ASM inhibitor: inactive; TDP1 block: inactive

What do the screens show for `CCOC(=O)c1c(C)oc2ccc(O)c(CN3CCCCC3)c12`?
PLK1 PBD block: inactive; VDR inh: inactive; Pin1 inh: inactive; Tb PFK block: inactive; ASM inhibitor: inactive; TDP1 block: inactive

What do the screens show for `COc1ccc(O)c(C(=O)c2cc(SCC(=O)O)c3nc4sc5c(c4c(=O)n3c2)CCCC5)c1`?
PLK1 PBD block: 27µM; VDR inh: inactive; Tb PFK block: inactive; ASM inhibitor: inconclusive

How did COc1ccccc1N1CCN(C2CCCN(C(=O)c3cc(C)oc3C)C2)CC1 (stereo unspecified) do in these assays?
PLK1 PBD block: inactive; VDR inh: inactive; Pin1 inh: inactive; Tb PFK block: inactive; ASM inhibitor: inactive; TDP1 block: inactive

What do the screens show for `Nc1c(C(=O)Nc2ccc(F)cc2)sc(=S)n1-c1ccccc1F`?
PLK1 PBD block: 4.7µM; VDR inh: inconclusive; Pin1 inh: inactive; Tb PFK block: inactive; ASM inhibitor: inactive; TDP1 block: inactive

What do the screens show for `Cc1nnc(N2CCN(C(=O)Nc3cc(F)ccc3F)CC2)c2nn(-c3ccc(Cl)cc3)c(C)c12`?
VDR inh: inactive; Pin1 inh: inactive; TDP1 block: inactive

Results for CCOC(=O)C1=C(O)/C(=C/c2ccc(-c3ccccc3C(=O)O)o2)SC1=Nc1ccc(C)cc1 ?
PLK1 PBD block: inconclusive; VDR inh: 79µM; Pin1 inh: inactive; Tb PFK block: inactive; ASM inhibitor: inactive; TDP1 block: inactive

Results for CC1C(C#N)=C(SCC(N)=O)NC2=C1C(=O)CC(C)(C)C2 (stereo unspecified) ?
PLK1 PBD block: 27µM; VDR inh: inconclusive; Pin1 inh: inactive; Tb PFK block: inactive; ASM inhibitor: inactive; TDP1 block: inactive

What do the screens show for `CN(C)c1ccc(-c2csc(N3CCC(C(N)=O)CC3)n2)cc1`?
Pin1 inh: inactive

What do the screens show for `Cc1ccc(C(NC(=O)N2CCOCC2)C(Cl)Cl)cc1F` (stereo unspecified)?
PLK1 PBD block: 27µM; VDR inh: inactive; Pin1 inh: inactive; Tb PFK block: inactive; ASM inhibitor: inactive; TDP1 block: inactive

Results for Cc1c(C(=O)Nc2c3c(nn2C(C)(C)C)CS(=O)(=O)C3)cccc1[N+](=O)[O-] ?
PLK1 PBD block: 7.5µM; VDR inh: inconclusive; Pin1 inh: inactive; Tb PFK block: inactive; ASM inhibitor: inactive; TDP1 block: inactive

Results for COc1cccc(NC(=O)C(OC(=O)CNC(=O)c2ccccc2)c2ccccc2)c1 (stereo unspecified) ?
Pin1 inh: inactive; TDP1 block: inactive
